The cell viability is a read-out of living cells in per cent, often relative to untreated cells.

Molecules are shown by their SMILES. ± gives the uncertainty stated by the source.

Consider four compounds from the supplement of paper PMC8773631.

For this test, the system named is NCC-MFS5-C1. The test can be described thus: cell viability relative to DMSO control; higher = less growth inhibition. Particulars: 10 µM; treatment time: 3 days. The procedure:
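NCC-MFS5-C1 myxofibrosarcoma cells (1x10^4 per well, 384-well) were treated on day 2 with 10 µM of each drug. On day 5, viability was read by CCK-8 absorbance at 450 nm and normalised to the DMSO control (%), n = 2.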
Regarding `Cn1nnc2c(C(N)=O)ncn2c1=O` [Temozolomide], the cell viability was determined as 99.4 ± 23%.
Turning to `O=C(O)C(=O)O.[NH-][C@@H]1CCCC[C@H]1[NH-].[Pt+2]` [Oxaliplatin], the cell viability is 72.7 ± 2.5%.
Take `Cc1ccc(C(=O)Nc2ccc(CN3CCN(C)CC3)c(C(F)(F)F)c2)cc1C#Cc1cnc2cccnn12`: the cell viability is -2.74 ± 0.27%.
For `CCN(CC)CCNC(=O)c1c(C)[nH]c(/C=C2\C(=O)Nc3ccc(F)cc32)c1C` [Sunitinib] the value was 67.9 ± 9.6%.
